Results on seven molecules are retold here after PubChem BioAssay (NCATS).

Records with an inconclusive call do not appear. The source made the active and inactive calls. Unless noted, calls follow the shape of the dose curve; as a rule, active = well fitted curve in the direction sought with a large enough effect; inconclusive = small, poorly fitted or top-dose-only effect, or another doubt; inactive = no such curve, though single readings can be large; an effect the other way counts as inactive or inconclusive.

The target of assay [1] is Catechol O-methyltransferase (Homo sapiens) (UniProt P21964). Put plainly: Confirmatory Screen for Target Class Profiling of Small Molecule Inhibitors of Methyltransferases (AID 1745852; calls by dose curve; also: potency is read from the fitted curve at half-maximal effect; as to activity change, negative = inhibition: % is scaled to controls: 0 for no effect and ±100 for the full control effect). The settings on record: MTase-Glo luminescence, SAH detection, recombinant enzyme; measured here: COMT max response; stronger effect = lower value.
Assay [2] has as its target Guanidinoacetate N-methyltransferase (Homo sapiens) (UniProt Q14353). The assay is described as above. Particulars: MTase-Glo luminescence, SAH detection, recombinant enzyme; activity change, negative = inhibition: at 57.3 µM (top of the series) unless noted; series mostly up to 57.3 µM.
Assay [3] has as its target Nicotinamide N-methyltransferase (Homo sapiens) (UniProt P40261). The description is as above. The settings on record: MTase-Glo luminescence, SAH detection, recombinant enzyme; measured here: NNMT max response; stronger effect = lower value.
The target in assay [4] is Phenylethanolamine N-methyltransferase (Homo sapiens) (UniProt P11086). The description is as above. Particulars: MTase-Glo luminescence, SAH detection, recombinant enzyme; measured here: PNMT max response; stronger effect = lower value.
Assay [5] has as its target Endonuclease 4 (Escherichia coli (strain K12)) (UniProt P0A6C1). Kind of assay: Counterscreen for APE1 Inhibitors: qHTS Validation Assay for Inhibitors of Endonuclease IV (AID 1708). Also: % is scaled to controls: 0 for no effect and ±100 for the full control effect. The settings on record: E. coli endonuclease IV, DNA cleavage fluorescence; series mostly up to 57.1 µM. In short, it runs like this: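 Cleavage of a quenched abasic-site DNA duplex (50 nM, 5'-TAMRA, 3'-BHQ-2) by 2 nM enzyme is followed as fluorescence increase. Compounds are preincubated with enzyme 15 min at room temperature before substrate addition.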
Background: The purpose of a counterscreen is to sort out artefacts and off-target activity.

A short description of assay [6]: qHTS for differential inhibitors of proliferation of Plasmodium falciparum line 7G8 (AID 1815).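 Also: parasite growth measured after three days of incubation.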 Also: potency is read from the fitted curve at half-maximal effect.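 As to activity change, negative = inhibition: plate controls were vehicle wells for no effect and reference inhibitor wells for full effect.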 The settings on record: Plasmodium falciparum 7G8 proliferation inhibition; series mostly up to 28.7 µM.
A short description of assay [7]: qHTS for differential inhibitors of proliferation of Plasmodium falciparum line GB4 (AID 1816).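 Also: potency is read from the fitted curve at half-maximal effect; parasite growth measured after 72 h incubation.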 The settings on record: Potency: Plasmodium falciparum GB4 proliferation inhibition; series mostly up to 28.7 µM. A general note: In qHTS, concentration-response curves come from the screen itself.
A short description of assay [8]: qHTS for differential inhibitors of proliferation of Plasmodium falciparum line 3D7 (AID 1876). Also: potency is read from the fitted curve at half-maximal effect. Particulars: P. falciparum 3D7 proliferation inhibition; series mostly up to 28.7 µM.
Assay [9] can be described thus: qHTS for differential inhibitors of proliferation of Plasmodium falciparum line D10 (AID 1877).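 Also: parasites grown with compound for 72 h before DNA staining.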 Also: potency is read from the fitted curve at half-maximal effect.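 As to activity change, negative = inhibition: plate controls were vehicle wells for no effect and reference inhibitor wells for full effect.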 The settings on record: series mostly up to 28.7 µM.
The nature of assay [10]: qHTS for differential inhibitors of proliferation of Plasmodium falciparum line W2 (AID 1883).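 Also: parasites grown with compound for 72 h before lysis and staining.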 Also: potency is read from the fitted curve at half-maximal effect.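 As to activity change, negative = inhibition: 0% = vehicle wells and -100% = control inhibitor wells.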 Particulars: Potency: Plasmodium falciparum W2 proliferation inhibition; series mostly up to 28.7 µM.
Assay [11] is described as follows: qHTS for differential inhibitors of proliferation of Plasmodium falciparum line HB3 (AID 1886).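 Also: parasites grown with compound for 72 h before SYBR Green readout.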 Also: potency is read from the fitted curve at half-maximal effect.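 As to activity change, negative = inhibition: plate controls were vehicle for no effect and reference inhibitor for full effect.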 The settings on record: Potency: Plasmodium falciparum HB3 proliferation inhibition; series mostly up to 28.7 µM.
Assay [12] addresses ATP-dependent DNA helicase Q1 (Homo sapiens) (UniProt P46063). Put plainly: qHTS Validation Assay for Inhibitors of RecQ-Like Dna Helicase 1 (RECQ1) (AID 2353).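 Also: plate controls were DMSO vehicle for no effect and enzyme-free control for full effect.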 Particulars: recombinant RECQ1 helicase DNA unwinding assay; series mostly up to 25.6 µM. In short, it runs like this: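 50 nM RECQ1T1 preincubated 15 min with compound in Tris pH 8.0 buffer with MgCl2, DTT, Tween-20 and 2.5 ug/ml poly(dI-dC); started with 200 nM TAMRA/BHQ-2 forked duplex and 2 mM ATP. Unwinding read as fluorescence (525/598 nm), two reads 2 h apart.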

Assay [13] is described as follows: Quantitative high throughput screen for delayed death inhibitors of the malarial parasite plastid, 96 hour incubation (AID 488745). Also: nearly all actives have a fitted effect of over 70% in size. Also: potency is read from the fitted curve at half-maximal effect. As to activity change, negative = inhibition: % is scaled to controls: 0 for no effect and ±100 for the full control effect. Particulars: Plasmodium falciparum growth; series mostly up to 28.7 µM. The gist of the method: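 P. falciparum carrying an integrated firefly luciferase reporter, grown in erythrocytes (2% hematocrit, 0.1% parasitemia final) in RPMI 1640/0.5% Albumax, was exposed to compound for 96 h (two generations) at 37 C, 5% CO2. Luminescence decrease indicated growth inhibition.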

A short description of assay [14]: Quantitative high throughput screen for delayed death inhibitors of the malarial parasite plastid, 48 hour incubation (AID 488752). Also: nearly all actives have a fitted effect of over 65% in size. Also: potency is read from the fitted curve at half-maximal effect. Particulars: Plasmodium falciparum growth; series mostly up to 28.7 µM. The gist of the method: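 Erythrocytes infected with P. falciparum carrying an integrated firefly luciferase reporter (2% hematocrit, 0.1% parasitemia final) were exposed to compounds in RPMI 1640/0.5% Albumax for 48 h at 37 C, 5% CO2. Growth inhibition was scored as reduced luminescence.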

The target in assay [15] is M-phase phosphoprotein 8 (Homo sapiens) (UniProt Q99549). Kind of assay: qHTS Validation Assay for Inhibitors for MPP8 Chromodomain Interactions with Methylated Histone Tails (AID 488949). Also: nearly all actives have a fitted effect of over 55% in size. Also: potency is read from the fitted curve at half-maximal effect. The settings on record: AlphaScreen MPP8 binding to H3K9me3 peptide; series mostly up to 114 µM. The gist of the method: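 Chemiluminescent proximity assay: histidine-tag capture via nickel acceptor beads, biotin peptide via streptavidin donor beads. Protein and peptide each at 50 nM, pH 7.4, with 30 min incubations at room temperature for complex formation, compound exposure and bead binding.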

The target of assay [16] is Thyrotropin receptor (Homo sapiens) (UniProt P16473). Put plainly: qHTS Assay for Antagonists of the Thyroid Stimulating Hormone Receptor (AID 488980). Also: 0% is about no effect. The settings on record: TSHR-expressing cells, cAMP antagonist read-out; series mostly up to 57.5 µM. The gist of the method:
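Inhibition of TSH-stimulated cAMP accumulation was quantified by homogeneous time-resolved FRET in TSHR-transfected HEK293 cells. Agonist: TSH, 4 nM final (EC80).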

Assay [17] deals with Galactokinase (Homo sapiens) (UniProt P51570). Put plainly: qHTS Validation Assay for Inhibitors of Human Galactokinase (GALK) (AID 493189). Also: 0% is about no effect. The settings on record: purified human GALK enzyme activity, qHTS 7-point titration; series mostly up to 57.5 µM. The gist of the method: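 Enzyme activity is inferred from ATP consumption: human GALK phosphorylates galactose (100 uM) using 35 uM ATP for 1 h at room temperature, and luciferase-based Kinase-Glo Plus reports unconsumed ATP.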

Assay [18] can be described thus: Validation screen for small molecules that induce DNA re-replication in SW480 colon adenocarcinoma cells (AID 504364). Also: 0% is about no effect. The settings on record: DNA re-replication phenotype (high-content imaging); series mostly up to 46.1 µM. In short, it runs like this:
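SW480 cells seeded at 250 per well were exposed to compound or DMSO for 48 hr at 37 C, 5% CO2, then stained with Hoechst for 40 min. DNA content per nucleus was imaged (405 nm ex, 500-530 nm em).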

The nature of assay [19]: Counterscreen for APE1 Inhibitors: Fluorescent Dye Displacement Validation Assay (AID 1707).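 Also: plate controls were ThO with dsDNA and no compound for no effect and ThO without dsDNA for full effect.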 Particulars: fluorescent dye displacement from DNA; series mostly up to 57.1 µM. In short, it runs like this: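 Compounds are scored by their ability to displace Thiazole Orange (250 nM) from a 50 nM TAMRA-tagged duplex bearing a tetrahydrofuran abasic site. Buffer is 50 mM Tris-HCl pH7.5, 50mM NaCl, 2 mM MgCl2, 0.01% Tween-20.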

Assay [20] is described as follows: qHTS for differential inhibitors of proliferation of Plasmodium falciparum line Dd2 (AID 1882). Also: nearly all actives have a fitted effect of over 65% in size. Also: potency is read from the fitted curve at half-maximal effect.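 As to activity change, negative = inhibition: compound exposure of 72 h on infected erythrocytes; plate controls were DMSO vehicle for no effect and 0.29 µM artemisinin for full effect.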 Particulars: Potency: Plasmodium falciparum Dd2 proliferation inhibition; series mostly up to 28.7 µM. The gist of the method: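 SYBR Green I DNA fluorescence read-out, ex 485/em 535 nm. Signals were normalized to 0.29 uM artemisinin and DMSO wells, then corrected using vehicle-only plates flanking each stack. Parasite growth ran 72 h in erythrocytes before lysis.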

Assay [21] concerns the target Ferritin light chain (Equus caballus) (UniProt P02791). Put plainly: qHTS Validation Assay for Identification of Novel General Anesthetics (AID 2323). Also: % is scaled to controls: 0 for no effect and ±100 for the full control effect. The settings on record: horse apoferritin, anesthetic-site fluorescent probe displacement; series mostly up to 76.9 µM. In short, it runs like this: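 Normalized fluorescence response, scaled between free 1-AMA and 1-AMA/apoferritin complex, fitted to a four-parameter Hill equation for concentration-effect values. Binding mix: 10 uM horse-spleen apoferritin, 50% saturated 1-AMA in PBS; read 380/535 nm after 10 min.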

A short description of assay [22]: Validation screen for small molecules that induce DNA re-replication in MCF 10A normal breast cells (AID 463097). Also: potency is read from the fitted curve at half-maximal effect; nearly all actives have a fitted effect of over 60% in size. Particulars: MCF 10A cells, DNA re-replication phenotype imaging; series mostly up to 46.1 µM. The gist of the method: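 Following 48 hr compound incubation (37 C, 5% CO2), MCF 10A cells receive Hoechst for 40 min at 37 C. Nuclei are then scanned (excitation 405 nm, emission 500-530 nm) for total fluorescence intensity.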

The target in assay [23] is Thyrotropin-releasing hormone receptor (Homo sapiens) (UniProt P34981). Put plainly: qHTS for Small Molecule Agonists and Allosteric Enhancers of Human TRH Receptor: Validation Screen for Agonists (AID 493127;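 active = calcium activation more than 3 SD above the typical response in the agonist read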;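 also: intracellular calcium rise by fluo-8 fluorescence before TRH EC20 addition; 0% is about no effect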). Particulars: TRH receptor agonist cell assay; at 2 µM; stronger effect = higher value. In short, it runs like this:
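TRHR-expressing cells were plated overnight in serum-containing medium, then loaded with fluo-8 calcium dye at room temperature for 30 min–1.5 h. After a 10 s baseline, compound was pin-transferred and calcium fluorescence (ex 480/em 530) read kinetically for agonist response.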

Assay [24] has as its target Voltage-gated inwardly rectifying potassium channel KCNH2 (Homo sapiens) (UniProt Q12809). Put plainly: qHTS Assay for Small Molecule Inhibitors of the Human hERG Channel Activity (AID 588834).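 Also: lower thallium flux fluorescence means stronger hERG block; nearly all actives have a fitted effect of over 50% in size.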 Also: potency is read from the fitted curve at half-maximal effect. The settings on record: U2OS BacMam hERG, FluxOR thallium flux fluorescence; series mostly up to 92.2 µM. In short, it runs like this: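 Blockade is seen as reduced FluxOR thallium-flux fluorescence in U2OS cells expressing hERG from a BacMam construct, in Opti-MEM with 2% FCS. Concentration-response data fitted to the Hill equation for AC50.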

Thyrotropin-releasing hormone receptor (Homo sapiens), sequence (P34981 whole entry, looked up): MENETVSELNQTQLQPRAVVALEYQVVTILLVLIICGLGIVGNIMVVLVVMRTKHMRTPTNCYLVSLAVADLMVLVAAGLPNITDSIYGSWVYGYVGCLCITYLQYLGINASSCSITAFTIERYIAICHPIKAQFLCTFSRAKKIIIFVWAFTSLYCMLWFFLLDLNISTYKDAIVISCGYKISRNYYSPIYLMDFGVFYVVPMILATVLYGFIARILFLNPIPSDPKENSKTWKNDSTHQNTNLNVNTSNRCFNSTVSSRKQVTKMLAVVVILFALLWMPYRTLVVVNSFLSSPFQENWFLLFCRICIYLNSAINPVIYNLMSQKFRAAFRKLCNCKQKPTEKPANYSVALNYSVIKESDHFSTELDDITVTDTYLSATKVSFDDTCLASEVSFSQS
Catechol O-methyltransferase (Homo sapiens), sequence (P21964 whole entry, looked up): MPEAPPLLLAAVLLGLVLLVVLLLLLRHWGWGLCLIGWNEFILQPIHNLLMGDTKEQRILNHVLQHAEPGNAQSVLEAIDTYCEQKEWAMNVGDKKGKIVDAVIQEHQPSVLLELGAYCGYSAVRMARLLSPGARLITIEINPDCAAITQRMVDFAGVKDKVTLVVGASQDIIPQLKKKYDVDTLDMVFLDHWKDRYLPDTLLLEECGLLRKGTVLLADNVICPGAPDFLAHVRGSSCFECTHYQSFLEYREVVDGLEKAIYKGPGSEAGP
Thyrotropin receptor (Homo sapiens), sequence (P16473 whole entry, looked up): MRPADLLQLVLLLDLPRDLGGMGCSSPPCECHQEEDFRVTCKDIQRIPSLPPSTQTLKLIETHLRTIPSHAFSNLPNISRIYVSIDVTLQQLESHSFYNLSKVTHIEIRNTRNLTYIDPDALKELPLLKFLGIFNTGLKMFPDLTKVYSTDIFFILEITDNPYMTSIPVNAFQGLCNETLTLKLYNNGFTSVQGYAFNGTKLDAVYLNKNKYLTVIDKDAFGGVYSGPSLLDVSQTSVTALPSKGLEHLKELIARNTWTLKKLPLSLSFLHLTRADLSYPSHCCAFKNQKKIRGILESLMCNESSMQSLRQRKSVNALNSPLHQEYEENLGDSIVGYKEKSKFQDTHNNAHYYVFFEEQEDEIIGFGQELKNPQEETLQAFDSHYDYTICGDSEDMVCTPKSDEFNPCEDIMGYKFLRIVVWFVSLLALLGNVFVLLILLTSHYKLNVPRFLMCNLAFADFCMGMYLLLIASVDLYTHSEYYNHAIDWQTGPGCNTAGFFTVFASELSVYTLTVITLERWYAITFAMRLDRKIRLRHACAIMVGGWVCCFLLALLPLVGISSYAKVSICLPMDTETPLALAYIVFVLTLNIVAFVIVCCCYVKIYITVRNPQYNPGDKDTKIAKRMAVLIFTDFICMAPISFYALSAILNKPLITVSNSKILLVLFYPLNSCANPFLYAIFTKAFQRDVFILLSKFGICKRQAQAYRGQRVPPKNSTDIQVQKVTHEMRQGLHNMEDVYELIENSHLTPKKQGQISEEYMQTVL
Nicotinamide N-methyltransferase (Homo sapiens), sequence (P40261 whole entry, looked up): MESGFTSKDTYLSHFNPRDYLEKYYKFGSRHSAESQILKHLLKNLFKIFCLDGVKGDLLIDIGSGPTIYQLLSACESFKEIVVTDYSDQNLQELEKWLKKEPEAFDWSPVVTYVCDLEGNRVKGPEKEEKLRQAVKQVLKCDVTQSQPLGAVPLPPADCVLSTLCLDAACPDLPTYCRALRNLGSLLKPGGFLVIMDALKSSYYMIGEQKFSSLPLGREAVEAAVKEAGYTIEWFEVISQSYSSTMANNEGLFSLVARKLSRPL
ATP-dependent DNA helicase Q1 (Homo sapiens), sequence (P46063 whole entry, looked up): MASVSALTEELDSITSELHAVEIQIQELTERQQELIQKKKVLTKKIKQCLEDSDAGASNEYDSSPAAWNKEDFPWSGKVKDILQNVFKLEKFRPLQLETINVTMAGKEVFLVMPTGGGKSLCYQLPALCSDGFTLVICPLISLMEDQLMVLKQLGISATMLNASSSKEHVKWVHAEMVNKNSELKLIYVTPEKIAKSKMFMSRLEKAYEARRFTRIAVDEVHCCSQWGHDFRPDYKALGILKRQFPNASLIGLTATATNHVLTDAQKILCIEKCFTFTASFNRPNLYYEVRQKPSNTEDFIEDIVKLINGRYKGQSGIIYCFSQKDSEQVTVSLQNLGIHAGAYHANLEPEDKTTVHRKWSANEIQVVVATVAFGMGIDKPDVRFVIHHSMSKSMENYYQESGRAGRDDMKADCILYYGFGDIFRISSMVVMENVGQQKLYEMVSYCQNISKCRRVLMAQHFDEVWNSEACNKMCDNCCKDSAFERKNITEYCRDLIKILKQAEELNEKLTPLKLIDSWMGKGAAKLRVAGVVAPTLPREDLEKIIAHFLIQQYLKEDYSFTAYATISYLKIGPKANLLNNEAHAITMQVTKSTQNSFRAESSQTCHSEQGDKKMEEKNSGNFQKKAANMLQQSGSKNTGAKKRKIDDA
M-phase phosphoprotein 8 (Homo sapiens), sequence (Q99549 whole entry, looked up): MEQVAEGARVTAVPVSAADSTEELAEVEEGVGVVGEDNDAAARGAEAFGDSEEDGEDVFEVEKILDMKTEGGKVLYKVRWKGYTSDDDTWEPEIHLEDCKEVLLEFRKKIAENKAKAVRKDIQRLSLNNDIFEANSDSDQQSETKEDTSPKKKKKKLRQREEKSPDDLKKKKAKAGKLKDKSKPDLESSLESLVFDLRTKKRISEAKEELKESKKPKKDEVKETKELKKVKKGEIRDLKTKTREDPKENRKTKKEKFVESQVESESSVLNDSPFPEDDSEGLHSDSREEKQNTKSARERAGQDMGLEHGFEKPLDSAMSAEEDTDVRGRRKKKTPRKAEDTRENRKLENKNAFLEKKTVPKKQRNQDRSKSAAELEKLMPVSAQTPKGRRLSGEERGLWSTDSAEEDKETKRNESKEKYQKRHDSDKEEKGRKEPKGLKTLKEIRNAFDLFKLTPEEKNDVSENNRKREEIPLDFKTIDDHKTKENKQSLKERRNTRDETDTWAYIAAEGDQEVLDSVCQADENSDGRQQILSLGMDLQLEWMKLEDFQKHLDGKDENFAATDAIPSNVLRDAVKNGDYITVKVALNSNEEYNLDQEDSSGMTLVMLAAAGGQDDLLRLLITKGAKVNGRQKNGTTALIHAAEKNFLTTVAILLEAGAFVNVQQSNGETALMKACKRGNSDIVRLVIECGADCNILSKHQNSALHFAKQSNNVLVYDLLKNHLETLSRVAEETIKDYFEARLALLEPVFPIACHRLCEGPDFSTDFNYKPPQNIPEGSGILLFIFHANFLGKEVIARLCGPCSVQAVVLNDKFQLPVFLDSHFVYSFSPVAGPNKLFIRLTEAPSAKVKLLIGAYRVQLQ
Galactokinase (Homo sapiens), sequence (P51570 whole entry, looked up): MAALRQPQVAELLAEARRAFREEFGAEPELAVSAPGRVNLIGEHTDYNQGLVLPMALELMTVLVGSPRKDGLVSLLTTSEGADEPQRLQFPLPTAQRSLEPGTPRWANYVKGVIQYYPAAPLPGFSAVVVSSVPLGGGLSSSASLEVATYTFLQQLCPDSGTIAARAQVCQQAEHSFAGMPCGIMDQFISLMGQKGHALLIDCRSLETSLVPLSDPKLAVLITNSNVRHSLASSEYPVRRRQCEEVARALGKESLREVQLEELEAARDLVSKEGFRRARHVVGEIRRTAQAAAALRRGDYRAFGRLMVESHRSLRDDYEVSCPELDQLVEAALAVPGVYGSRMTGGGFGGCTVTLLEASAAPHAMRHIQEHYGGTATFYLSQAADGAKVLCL
Ferritin light chain (Equus caballus), sequence (P02791 2-175 limits assumed): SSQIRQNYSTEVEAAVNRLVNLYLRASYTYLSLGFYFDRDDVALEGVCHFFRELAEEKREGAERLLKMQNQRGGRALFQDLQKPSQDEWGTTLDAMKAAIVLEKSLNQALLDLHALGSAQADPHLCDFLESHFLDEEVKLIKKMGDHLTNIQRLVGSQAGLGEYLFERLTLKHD
Phenylethanolamine N-methyltransferase (Homo sapiens), sequence (P11086 whole entry, looked up): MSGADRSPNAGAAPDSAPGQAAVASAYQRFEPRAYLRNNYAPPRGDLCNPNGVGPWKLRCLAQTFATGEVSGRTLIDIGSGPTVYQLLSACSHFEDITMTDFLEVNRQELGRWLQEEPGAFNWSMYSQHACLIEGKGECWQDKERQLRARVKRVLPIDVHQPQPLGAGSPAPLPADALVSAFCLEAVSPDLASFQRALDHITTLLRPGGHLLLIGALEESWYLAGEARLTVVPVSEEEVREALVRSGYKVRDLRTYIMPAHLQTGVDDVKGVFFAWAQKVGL

On to `COc1ccc(CCNC(=O)c2ccc(CN3C(=O)CCn4nccc43)cc2)cc1OC`, for which the activity in [1] is -29.4%; in assay [3] it was -12.4%; in [4] it was -27%. The Potency in [2] is 24.1 µM (active).
Consider `O=C(OCc1ccccc1)N1CCOCC12CCN(Cc1c[nH]c3ccccc13)CC2`, for which the activity in assay [1] worked out at 6.86%; in assay [3] it was 5.55%; in assay [4], 1.46%. Besides, the activity change, negative = inhibition in assay [2] is 9.15% [at 85.7 µM].
For `CC(=O)O[C@]1(C(C)=O)CC[C@H]2C3C=C(Cl)C4=CC(=O)[C@@H]5C[C@H]5[C@]4(C)C3CC[C@@]21C` (some centres undefined), the Potency entry in assay [5], in assay [13], in assay [15] and in assay [18] was “inactive” each time. Moreover, the Potency in [6] is 12.6 µM (active); in [7] it was 10 µM (active); in assay [8], 8.91 µM (active); in assay [9] it was 14.1 µM (active); in assay [10], 8.91 µM (active); in [11], 12.6 µM (active). For the same molecule, in assay [14], the Potency is 9.28 µM (active). The outcome in [12], in assay [16] and in assay [17] was “inactive” throughout.
For `CN(Cc1ccccc1)C1(C(=O)NC2CCC(O)CC2)Cc2ccccc2C1` (centres undefined), the activity was found to be 2.67% in assay [1], 7.08% in assay [3] and 6.38% in [4]. In [2], the activity change, negative = inhibition stood at 3.98%.
On to `Cc1c(C)c2c(c(C)c1O)CCC(C)(CN1CCN(c3cc(N4CCCC4)nc(N4CCCC4)n3)CC1)O2` (centres undefined), for which the outcome in [19], in assay [21], in [12], in assay [16] and in assay [17] was “inactive” each time. Also, the Potency in [6] is 0.562 µM (active); in assay [7], 0.501 µM (active); in [8], 0.891 µM (active); in [9], 0.501 µM (active); in assay [20], 1.26 µM (active); in [10], 0.355 µM (active). Besides, the Potency is 0.891 µM (active) in assay [11]; 4.47 µM (active) in [22]; 1.65 µM (active) in [13]; 1.85 µM (active) in assay [14]; 11.2 µM (active) in assay [15]; 7.08 µM (active) in [24]. For the same molecule, in [23], the activation is -7.62% (inactive).
For `CC(=O)SC1CC2=CC(=O)CC[C@]2(C)C2CC[C@@]3(C)[C@@H](CC[C@@]34CCC(=O)O4)C12` (some centres undefined), the outcome in assay [19], in [21], in assay [12], in assay [16] and in assay [17] was “inactive” in each case. The Potency entry in assay [5], in assay [14], in assay [15] and in assay [18] was “inactive” each time. Further, the Potency was 11.2 µM (active) in [6], 7.94 µM (active) in assay [7] and 7.08 µM (active) in assay [10]. Further, the activation in [23] is 1.19% (inactive).
On to `Nc1nc(Cl)nc2c1ncn2[C@@H]1O[C@H](COP(=O)(O)OP(=O)(O)OP(=O)(O)O)[C@H](O)[C@H]1O`, for which the outcome in [19], in [21], in assay [12], in [16] and in assay [17] was “inactive” in each case. For the same molecule, the Potency result in assay [6], in assay [8], in [9], in [20], in assay [10] and in assay [11] was “inactive” in each case. The Potency entry in assay [13], in [14], in assay [15], in assay [18] and in assay [24] was “inactive” in each case. Moreover, the activation in [23] is 6.94% (inactive).
